Results on 31 molecules are retold here after PubChem BioAssay (NCATS).

Unmarked numbers belong to inactive results. Inconclusive results are not listed. Calls of active or inactive are those of the source. Unless noted, the call rests on the fitted dose curve; in most records, active means well fitted curve in the direction sought with a large enough effect; inconclusive means small, poorly fitted or top-dose-only effect, or another doubt; inactive means no such curve, though single readings can be large; an effect the other way counts as inactive or inconclusive.

Sequence of Pyruvate kinase PKM (Homo sapiens) (P14618 whole entry, looked up): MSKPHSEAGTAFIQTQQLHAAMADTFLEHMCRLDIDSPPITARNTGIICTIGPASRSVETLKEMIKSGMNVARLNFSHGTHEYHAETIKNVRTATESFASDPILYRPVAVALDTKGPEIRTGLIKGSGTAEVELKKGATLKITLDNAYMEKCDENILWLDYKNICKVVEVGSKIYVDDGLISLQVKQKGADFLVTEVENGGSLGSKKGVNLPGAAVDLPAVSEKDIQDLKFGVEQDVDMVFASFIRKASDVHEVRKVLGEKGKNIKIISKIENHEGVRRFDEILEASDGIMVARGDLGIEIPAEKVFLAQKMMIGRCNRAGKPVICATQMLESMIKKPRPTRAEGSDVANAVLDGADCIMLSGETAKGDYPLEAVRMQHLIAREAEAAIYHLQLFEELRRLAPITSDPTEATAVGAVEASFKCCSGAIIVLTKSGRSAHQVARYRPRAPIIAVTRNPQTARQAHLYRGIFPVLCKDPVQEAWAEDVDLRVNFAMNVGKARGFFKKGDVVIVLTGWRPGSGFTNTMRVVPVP
Sequence of Alpha-galactosidase (Coffea arabica) (Q42656 whole entry, looked up): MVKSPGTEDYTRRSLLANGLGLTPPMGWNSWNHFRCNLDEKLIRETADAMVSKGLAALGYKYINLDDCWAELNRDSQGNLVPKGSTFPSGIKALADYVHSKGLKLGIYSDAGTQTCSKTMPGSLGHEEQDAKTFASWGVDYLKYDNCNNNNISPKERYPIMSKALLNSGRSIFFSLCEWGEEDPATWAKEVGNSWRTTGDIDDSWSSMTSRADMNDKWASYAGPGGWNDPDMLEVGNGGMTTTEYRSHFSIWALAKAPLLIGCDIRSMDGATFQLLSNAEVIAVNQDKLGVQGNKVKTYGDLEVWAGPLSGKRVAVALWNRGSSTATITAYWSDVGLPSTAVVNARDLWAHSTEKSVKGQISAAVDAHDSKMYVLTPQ

Test system in the first test: not listed separately
Put plainly: Cell Viability - LYMP1-002 - Assay at 16 hr (AID 948).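 Further: 0% = DMSO alone and full effect = 92 µM tetraoctylammonium bromide.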 The following applies: LYMP1-002 lymphoblastoid cell viability; series mostly up to 92.2 µM; activity change, negative = cytotoxicity: at the top concentration. Summed up:
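LYMP1-002 human lymphoblastoid cells, 2500/well; 5 hr 37 C; cpd 16 hr 37 C; CellTiter-Glo 30 min RT; luminescence (ATP). Concentration-response, Hill-fit AC50. Pos ctrl tetraoctylammonium bromide.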
In the case of `C[C@]12C/C(=C/O)C(=O)C[C@@H]1CC[C@@H]1[C@@H]2CC[C@@]2(C)[C@H]1CC[C@]2(C)O`, the “activity change, negative = cytotoxicity” value is -23.7%.

For the molecule `Oc1ccccc1-c1ccccc1`, the “activity change, negative = cytotoxicity” value is -2.92%.

With `Clc1ccc(COC(Cn2ccnc2)c2ccc(Cl)cc2Cl)cc1` (stereo not drawn), the “activity change, negative = cytotoxicity” value is -22.6%.

`Oc1ccc(Cl)cc1Cc1ccccc1`: the “activity change, negative = cytotoxicity” value is -7.33%.

With `N[C@@H](Cc1ccc(N(CCCl)CCCl)cc1)C(=O)O`, the “activity change, negative = cytotoxicity” value is -7.43%.

With `OCCOc1ccccc1`, the “activity change, negative = cytotoxicity” value was -2.2%.

On to `NCC(O)c1ccc(O)cc1` (stereo not drawn), for which the “activity change, negative = cytotoxicity” value was -2.21%.

`CCCC(C)(COC(N)=O)COC(=O)NC(C)C` (stereo not drawn): the “activity change, negative = cytotoxicity” value was -6.54%.

Turning to `c1ccc2c(c1)Nc1ccccc1S2`, the “activity change, negative = cytotoxicity” value was -4.72%.

For `CCOP(=S)(OCC)Oc1cc(C)nc(C(C)C)n1`, the “activity change, negative = cytotoxicity” value is -7.77%.

As to `CNCC(O)c1ccc(O)cc1` (stereo not drawn), the “activity change, negative = cytotoxicity” value is -1.57%.

For another test, the target named is Pyruvate kinase PKM (Homo sapiens) (UniProt P14618). Nature of the test: qHTS Assay for Activators of Human Muscle Pyruvate Kinase (AID 954; active means well fitted curve in the direction sought with a large enough effect, not every such curve was filed as active;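 further: 0% = uninhibited enzyme and -100% = no enzyme or full thiadiazolimine inhibition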). The following applies: purified human muscle pyruvate kinase, luciferase-coupled luminescence, 1 h; series mostly up to 57.5 µM; activity change, negative = inhibition: at the top concentration. Summed up:
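Luminescence from a luciferase ATP-detection/stop reagent reported PKM2 activity. Reactions contained 0.1 nM purified human enzyme, 0.5 mM PEP, 0.1 mM ADP and 7 mM MgCl2 at pH 7.2, run 1 h at RT.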
A general note: qHTS replaces the single test concentration by a dilution series.
Consider `O=c1[nH]c2ccccc2n1C1CCN(CCCC(c2ccc(F)cc2)c2ccc(F)cc2)CC1`, for which the “activity change, negative = inhibition” value was -7.41%.

On to `c1ccc(C2CC2)c(OCC2=NCCN2)c1`, for which the “activity change, negative = inhibition” value is -10.9%.

For `Clc1cccc(N2CCNCC2)c1`, the “activity change, negative = inhibition” value is -9.83%.

With `Cc1ncc(CNC(=O)N(CCCl)N=O)c(N)n1`, the “activity change, negative = inhibition” value is -6.81%.

Consider `Nc1ccncc1`, for which the “activity change, negative = inhibition” value is -25.5%.

Take `CCCC(C)(COC(N)=O)COC(=O)NC(C)C` (stereo not drawn): the “activity change, negative = inhibition” value is -7.7%.

`CN1C[C@H](CNC(=O)OCc2ccccc2)C[C@@H]2c3cccc4c3c(cn4C)C[C@H]21`: the “activity change, negative = inhibition” value is -5.05%.

In the case of `CC(=O)[C@H]1CC[C@H]2[C@@H]3CC[C@H]4C[C@H](O)CC[C@]4(C)[C@H]3C(=O)C[C@]12C`, the “activity change, negative = inhibition” value was -24.6%.

Take `CCCN1CCC[C@@H]2Cc3nc(N)ncc3C[C@H]21`: the “activity change, negative = inhibition” value is -6.29%.

Turning to `N#CC(C#N)=Cc1ccc(O)c(O)c1`, the “activity change, negative = inhibition” value was -8.47%.

Turning to `NCC(CC(=O)O)c1ccc(Cl)cc1` (stereo not drawn), the “activity change, negative = inhibition” value is 5.75%.

Regarding `CCCN1CCC[C@@H]2Cc3[nH]ncc3C[C@H]21`, the call was inactive.

In the case of `Fc1ccc(C(OCCN2CCN(CCCc3ccccc3)CC2)c2ccc(F)cc2)cc1`, the “activity change, negative = inhibition” value is -19.1%.

Turning to `NCC1(CC(=O)O)CCCCC1`, the “activity change, negative = inhibition” value is 4.26%.

Turning to `COc1ccccc1N1CCNCC1`, the “activity change, negative = inhibition” value was -11%.

In the case of `NN=C(N)N`, the molecule was classed as inactive.

In the case of `CCn1cc(C(=O)O)c(=O)c2ccc(C)nc21`, the “activity change, negative = inhibition” value is -9.92%.

Turning to `N[C@@H]1C[C@H]1c1ccccc1`, the “activity change, negative = inhibition” value was -18.3%.

As for `Cc1ccc(S(=O)(=O)N[C@@H](CCCCN)C(=O)CCl)cc1`, the “activity change, negative = inhibition” value is -20.2%.

As for `Cc1cccc(C)c1NC1=NCCCS1`, the “activity change, negative = inhibition” value is -17.1%.

In the case of `O=c1[nH]c2ccccc2n1CCCN1CCC(n2c(=O)[nH]c3cc(Cl)ccc32)CC1`, the “activity change, negative = inhibition” value is -12.6%.

Regarding `CNCC(O)c1ccc(O)cc1` (stereo not drawn), the “activity change, negative = inhibition” value was -21.3%.

The next test concerns the target Alpha-galactosidase (Coffea arabica) (UniProt Q42656). Nature of the test: Counterscreen for Glucocerebrosidase Inhibitors: qHTS Assay for Coffee Bean alpha-Galactosidase at pH 4.5 (AID 957).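 Further: plate controls were enzyme alone for no effect and no enzyme for full effect.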 The settings on record: purified coffee bean alpha-galactosidase, fluorogenic substrate; series mostly up to 76.9 µM; activity change, negative = inhibition: at the top concentration. In outline:
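Green coffee bean enzyme (2 nM final) was incubated with compounds (0.7 nM to 77 uM) and 4-methylumbelliferyl alpha-D-galactopyranoside (80 uM final) in 50 mM citric acid, 0.005% Tween-20, pH 4.5, 20 min at room temperature; AC50 from Hill fits.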
For the molecule `O=c1[nH]c2ccccc2n1C1CCN(CCCC(c2ccc(F)cc2)c2ccc(F)cc2)CC1`, the “activity change, negative = inhibition” value was -11.5%.

In the case of `Clc1cccc(N2CCNCC2)c1`, the “activity change, negative = inhibition” value was -0.986%.

On to `Cc1ncc(CNC(=O)N(CCCl)N=O)c(N)n1`, for which the “activity change, negative = inhibition” value was -0.428%.

On to `Nc1ccncc1`, for which the “activity change, negative = inhibition” value is -2.45%.

`CN1C[C@H](CNC(=O)OCc2ccccc2)C[C@@H]2c3cccc4c3c(cn4C)C[C@H]21`: the “activity change, negative = inhibition” value is -3.29%.

Regarding `CC(=O)[C@H]1CC[C@H]2[C@@H]3CC[C@H]4C[C@H](O)CC[C@]4(C)[C@H]3C(=O)C[C@]12C`, the “activity change, negative = inhibition” value was 1.84%.

With `N#CC(C#N)=Cc1ccc(O)c(O)c1`, the “activity change, negative = inhibition” value is -3.65%.

As to `NCC(CC(=O)O)c1ccc(Cl)cc1` (stereo not drawn), the “activity change, negative = inhibition” value was -1.12%.

In the case of `CCCN1CCC[C@@H]2Cc3[nH]ncc3C[C@H]21`, the molecule was classed as inactive.

For `NCC1(CC(=O)O)CCCCC1`, the “activity change, negative = inhibition” value is 0.833%.

In the case of `CCn1cc(C(=O)O)c(=O)c2ccc(C)nc21`, the “activity change, negative = inhibition” value is 1.48%.

`N[C@@H]1C[C@H]1c1ccccc1`: the “activity change, negative = inhibition” value was 0.0931%.

On to `Cc1ccc(S(=O)(=O)N[C@@H](CCCCN)C(=O)CCl)cc1`, for which the “activity change, negative = inhibition” value was 0.587%.

As to `Cc1cccc(C)c1NC1=NCCCS1`, the “activity change, negative = inhibition” value is 3.62%.

As for `O=c1[nH]c2ccccc2n1CCCN1CCC(n2c(=O)[nH]c3cc(Cl)ccc32)CC1`, the “activity change, negative = inhibition” value was 0.058%.

Regarding `CNCC(O)c1ccc(O)cc1` (stereo not drawn), the “activity change, negative = inhibition” value is -0.575%.

Test system in a further test: not listed separately
Put plainly: MultiTox-Fluor Cytotoxicity Assay - LYMP1-002 - Dead Cells (AID 960).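 Further: 0% = DMSO and 100% = tetraoctylammonium bromide; nearly all actives have a fitted effect of over 60% in size.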 The settings on record: LYMP1-002 lymphoblastoid cells, dead-cell protease fluorescence; series mostly up to 46.1 µM; cytotoxicity (dead cells): at the top concentration. Summed up: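 Human lymphoblastoid cells (LYMP1-002), 2500/well in complete medium, were exposed to compounds for 16 hr at 37 C. Dead-cell protease activity was read as bis-AAF-R110 fluorescence (Ex/Em 485/520), normalized to DMSO and 15 uM tetraoctylammonium bromide; AC50 from Hill fits.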
In the case of `Oc1ccccc1-c1ccccc1`, the “cytotoxicity (dead cells)” value was 7.33%.

Take `Oc1ccc(Cl)cc1Cc1ccccc1`: the “cytotoxicity (dead cells)” value is 23.8%.

`N[C@@H](Cc1ccc(N(CCCl)CCCl)cc1)C(=O)O`: the “cytotoxicity (dead cells)” value is -2.8%.

On to `OCCOc1ccccc1`, for which the “cytotoxicity (dead cells)” value is 19%.

In the case of `NCC(O)c1ccc(O)cc1` (stereo not drawn), the “cytotoxicity (dead cells)” value was 15.5%.

For the molecule `CCCC(C)(COC(N)=O)COC(=O)NC(C)C` (stereo not drawn), the “cytotoxicity (dead cells)” value was 3.38%.

As for `c1ccc2c(c1)Nc1ccccc1S2`, the “cytotoxicity (dead cells)” value was 21.2%.

For the molecule `CCOP(=S)(OCC)Oc1cc(C)nc(C(C)C)n1`, the “cytotoxicity (dead cells)” value is 15.1%.

Test system in the next test: not listed separately
Nature of the test: MultiTox-Fluor Cytotoxicity Assay - LYMP1-003 - Dead Cells (AID 961). Further: nearly all actives have a fitted effect of over 70% in size. Further: potency means the concentration at half of the fitted maximal effect.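 On cytotoxicity (dead cells): 0% = DMSO and 100% = tetraoctylammonium bromide.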 The settings on record: LYMP1-003 lymphoblastoid cells, dead-cell protease fluorescence; series mostly up to 92.2 µM; cytotoxicity (dead cells): at the top concentration. Summed up:
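Human lymphoblastoid LYMP1-003 cells (2500/well) were treated with compounds for 16 hr at 37 C in complete medium. Dead-cell protease release was read by bis-AAF-R110 fluorescence (Ex/Em 485/520). AC50 came from Hill fits, normalized to DMSO and 15 uM tetraoctylammonium bromide.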
For `Oc1ccccc1-c1ccccc1`, the “cytotoxicity (dead cells)” value is 9.35%.

For `Clc1ccc(COC(Cn2ccnc2)c2ccc(Cl)cc2Cl)cc1` (stereo not drawn), the Potency is 63.1 µM (active).

As for `Oc1ccc(Cl)cc1Cc1ccccc1`, the “cytotoxicity (dead cells)” value was 0.168%.

Take `N[C@@H](Cc1ccc(N(CCCl)CCCl)cc1)C(=O)O`: the “cytotoxicity (dead cells)” value is -9.7%.

In the case of `OCCOc1ccccc1`, the “cytotoxicity (dead cells)” value was -2.4%.

For `NCC(O)c1ccc(O)cc1` (stereo not drawn), the “cytotoxicity (dead cells)” value is -5.57%.

Take `CCCC(C)(COC(N)=O)COC(=O)NC(C)C` (stereo not drawn): the “cytotoxicity (dead cells)” value is -14.4%.

As for `c1ccc2c(c1)Nc1ccccc1S2`, the “cytotoxicity (dead cells)” value was -8.85%.

As for `CCOP(=S)(OCC)Oc1cc(C)nc(C(C)C)n1`, the “cytotoxicity (dead cells)” value was 10.7%.

As to `CNCC(O)c1ccc(O)cc1` (stereo not drawn), the “cytotoxicity (dead cells)” value is -16.6%.

Test system in the next test: not listed separately
Nature of the test: MultiTox-Fluor Cytotoxicity Assay - LYMP1-003 - Live Cells (AID 962).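 Further: 0% = DMSO only and full loss = 92 µM tetraoctylammonium bromide; cytotoxic hits lower the live-cell protease signal.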 The settings on record: LYMP1-003 lymphoblastoid cells, MultiTox-Fluor live-cell protease fluorescence; series mostly up to 92.2 µM; activity change, negative = fewer live cells: at the top concentration. In outline: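 LYMP1-003 human lymphoblastoid cells (2500/well) in complete medium were preincubated 5 hr at 37 C, then exposed to compounds for 16 hr at 37 C. Live-cell protease cleavage of GF-AFC read by fluorescence (Ex/Em 405/510); AC50 from Hill fits.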
Consider `C[C@]12C/C(=C/O)C(=O)C[C@@H]1CC[C@@H]1[C@@H]2CC[C@@]2(C)[C@H]1CC[C@]2(C)O`, for which the “activity change, negative = fewer live cells” value is -24.3%.

With `Oc1ccccc1-c1ccccc1`, the “activity change, negative = fewer live cells” value is -8.09%.

As to `Clc1ccc(COC(Cn2ccnc2)c2ccc(Cl)cc2Cl)cc1` (stereo not drawn), the “activity change, negative = fewer live cells” value was -18.7%.

Consider `Oc1ccc(Cl)cc1Cc1ccccc1`, for which the “activity change, negative = fewer live cells” value is -1.36%.

In the case of `N[C@@H](Cc1ccc(N(CCCl)CCCl)cc1)C(=O)O`, the “activity change, negative = fewer live cells” value is -1.57%.

As for `OCCOc1ccccc1`, the “activity change, negative = fewer live cells” value is -3.54%.

In the case of `NCC(O)c1ccc(O)cc1` (stereo not drawn), the “activity change, negative = fewer live cells” value was -3.84%.

As to `CCCC(C)(COC(N)=O)COC(=O)NC(C)C` (stereo not drawn), the “activity change, negative = fewer live cells” value was -0.699%.

Consider `c1ccc2c(c1)Nc1ccccc1S2`, for which the “activity change, negative = fewer live cells” value is -3%.

As for `CCOP(=S)(OCC)Oc1cc(C)nc(C(C)C)n1`, the “activity change, negative = fewer live cells” value is -2.61%.

As to `CNCC(O)c1ccc(O)cc1` (stereo not drawn), the “activity change, negative = fewer live cells” value is 0.0472%.
